Source: PubChem BioAssay (National Center for Advancing Translational Sciences (NCATS))
Only some compounds are listed: those with a hit (about 9.2% of all), similar ones and a draw of the others.
FLuc counter: counter-screen for miR-21 project: firefly luciferase inhibitors or activators | P08659 | purified FLuc, Km substrates, luminescence inhibition | Potency, µM (titrated, usually from 57.5 µM), without a hit: at the top dose activity change, negative = inhibition, actives largely listed as inhibitors | 360,000 compounds, 6.9% hits;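 further: plate controls were vehicle for no effect and reference inhibitor for full effect; nearly all actives have a fitted effect of over 55% in size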
Target sequence (P08659 whole entry, looked up): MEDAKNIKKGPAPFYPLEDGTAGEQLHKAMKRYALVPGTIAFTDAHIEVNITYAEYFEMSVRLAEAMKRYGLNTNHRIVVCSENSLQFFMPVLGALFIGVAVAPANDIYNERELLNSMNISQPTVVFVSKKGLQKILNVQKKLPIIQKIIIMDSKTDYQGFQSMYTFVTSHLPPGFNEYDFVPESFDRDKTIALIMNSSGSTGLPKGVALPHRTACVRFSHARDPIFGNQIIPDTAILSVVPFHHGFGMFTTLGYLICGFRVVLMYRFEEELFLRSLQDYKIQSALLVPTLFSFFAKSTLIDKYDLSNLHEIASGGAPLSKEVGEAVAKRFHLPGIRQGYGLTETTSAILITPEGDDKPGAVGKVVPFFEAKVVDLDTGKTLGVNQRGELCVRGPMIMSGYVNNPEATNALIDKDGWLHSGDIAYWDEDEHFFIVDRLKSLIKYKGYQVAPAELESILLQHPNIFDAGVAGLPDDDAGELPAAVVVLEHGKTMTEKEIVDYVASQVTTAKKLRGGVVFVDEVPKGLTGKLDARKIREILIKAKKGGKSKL
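Purified P. pyralis luciferase (10nM final) with 10uM D-luciferin and 10uM ATP (Km levels) in 50mM Tris acetate pH 7.5, 10mM Mg acetate, 0.01% Tween-20, 0.05% BSA; qHTS 6-point titration, ~60 µM downward; luminescence read.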
ELG1 genotoxic: inducers of genotoxicity in HEK293T ELG1-luciferase cells; 330,000 compounds, 1.3% hits; AID 504466; HEK293T ELG1-luciferase reporter, luminescence, 16 h; Potency, µM (titrated, usually from 46 µM), for the others: top-dose activity change, positive = activation, usual class: activators; further: % of control where 0% means no effect; nearly all actives have a fitted effect of over 60% in size
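Cells (2,000/well) expressing the ELG1-luciferase fusion are dosed by pin tool and kept 16 hr at 37 °C, 5% CO2. Signal comes from ONE-Glo luciferase reagent after 30 min at room temperature.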
NPC1 promoter act: activators of NPC1 promoter; Potency, µM (titrated, usually from 9.22 µM), for inactives: at the top dose activation, usual class: activators; Huh7 NPC1 promoter luciferase reporter, 24 h; 320,000 compounds, 2.4% hits; AID 485313; further: % of control where 0% means no effect; nearly all actives have a fitted effect of over 60% in size
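Luciferase expression driven by the NPC1 promoter was measured in stably transfected Huh7 cells after a 24 h compound incubation, using a luciferase reagent and a luminescence read.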
ELG1 DNA repair: inhibitors of ELG1-dependent DNA repair in HEK293T cells; 330,000 compounds, 2.3% hits; Potency, µM (series often up to 46.1 µM), for the others: at the top dose activity change, negative = inhibition, actives largely listed as inhibitors; HEK293T ELG1-luciferase reporter, luminescence, 16 h; DNA damage induced by 5-fluorouridine; further: on the % scale 0 is the no-effect control and ±100 the full control effect; nearly all actives have a fitted effect of over 55% in size
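5-Fluorouridine DNA damage + compound/DMSO, 2,000 cells/well, 16 h, 37 °C/5% CO2. ONE-Glo, 30 min RT, luminescence. Readout = decrease in reporter signal.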
SMN2 splice up: increases expression of the SMN2 splice variant; HEK293 SMN2-luciferase splicing reporter, luminescence, 30-36 h; Potency, µM (doses to about 46.1 µM), without a hit: at the top dose activity change, positive = activation, hits mostly activators; 210,000 compounds, 2.8% hits; further: % of control where 0% means no effect; nearly all actives have a fitted effect of over 55% in size
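qHTS luciferase splicing reporter: luminescence rises when SMN2 exon 7 is included in transfected HEK293 cells. Compound exposure lasted 30-36 h at 37C, with 4.5 mM final sodium butyrate as control, followed by a ONE-Glo read.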
Rab9 prom act: activators of Rab9 promoter. Potency, µM (titrated, usually from 9.22 µM), inactives show at the highest dose activation, negative = inhibition, usual class: activators. 320,000 compounds, 2.8% hits. Huh7 Rab9 promoter-luciferase reporter, luminescence, 24 h; further: % of control where 0% means no effect; nearly all actives have a fitted effect of over 60% in size
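Steps: seed 1500 Huh7 Rab9-luc cells per well, rest 2 h at 37 °C; add compound in DMSO; incubate 24 h; add luciferase reagent, 10 min ambient; read luminescence.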
An asterisk follows results filed as active; u = inconclusive; x = not tested or not shown; ! = not active in a repeat; [ ] = remark or other dose. The call rests on the fitted dose curve; in most records, active means well fitted curve in the direction sought with a large enough effect; inconclusive means small, poorly fitted or top-dose-only effect, or another doubt; inactive means no such curve, though single readings can be large; an effect the other way counts as inactive or inconclusive. Potency means the concentration at half of the fitted maximal effect.

SMILES	FLuc counter	ELG1 genotoxic	NPC1 promoter act	ELG1 DNA repair	SMN2 splice up	Rab9 prom act
O=C(Nc1ccc(N2CCN(c3ccc(F)cc3)CC2)c(C(=O)O)c1)c1cccs1	-2%	x	x	x	x	x
Cc1nn2c(=O)cc(CN(C)c3ccccc3)nc2s1	-1%	x	x	x	x	x
COCCn1c(=S)[nH]c2cc(C(=O)N3CCN(c4cccc(Cl)c4)CC3)ccc2c1=O	3%	-1%[9.26 µM]	-6%	u	x	-5%
C=CCn1cccc(C(=O)Nc2ccc(N(C)C)cc2)c1=O	8.5µM*	u	3.5µM*	u	x	4µM*
CC(=O)c1cccc(NC(=O)c2ccc(NS(C)(=O)=O)cc2)c1	-19%	1%	2%	u	11%	6%
O=C(Nc1cccc(NC(=O)c2cncc(Br)c2)c1)c1cncc(Br)c1	3%	-10%	-2%	21µM*	x	2%
c1ccc2c(c1)Cc1cc(CN3CCOCC3)ccc1-2	9.5µM*	u	4µM*	u	14µM*	u
O=c1c2sccc2nc(SCc2cc(=O)n3cc(Br)ccc3n2)n1Cc1ccccn1	-1%	u	u	u	u	4.5µM*
Cc1ccc(-n2[nH]c(C)c(/C=N/Nc3ccc([N+](=O)[O-])cc3[N+](=O)[O-])c2=O)cc1	19µM*	-11%	-8%	-21%	-63%	-11%
CCOc1ncccc1C(=O)Nc1ccc2c(c1)OCCCO2	u	7%	18%	6%	x	3%
COc1cc(NC(=O)C(C)C)ccc1NC(=O)c1ccco1	19µM*	7.9µM*	4µM*	u	11µM*	1.1µM*
COC(=O)C1=CN(c2ccc(OC)cc2)C=C(C(=O)OC)C1c1ccc(C)c([N+](=O)[O-])c1	3%	0%	-8%	-14%	-12%	-9%
OCC1CCN(Cc2cn(Cc3ccccc3)nc2-c2cc3ccccc3o2)CC1	1%	0%	-2%	-13%	x	1%
CCOC(=O)c1ccc(NC(=O)C2CCCN(S(=O)(=O)c3ccc(F)cc3)C2)cc1 (centres undefined)	2%	-37%	-3%	16µM*	-25%	0%
Nc1ccc2c(c1)C(=O)N(c1cccc3ccccc13)C2=O	-8%	1%	2%	-4%	x	12%
Cc1occc1C(=O)N1CCN(c2ccc([N+](=O)[O-])cc2)CC1	2%	-9%	-1%	19%	x	9%
O=C(NC1CCCCC1)C(c1ccncc1)N(C(=O)c1ccco1)c1ccc(F)cc1 (centres undefined)	1%	-2%	0%	-2%	x	6%
CC(=O)Nc1ccc(Nc2cc(C)c3ccccc3n2)cc1	u	-5%	1%	2%	x	10%
CCc1sc(C(=O)Nc2ccc(OC)c(S(=O)(=O)N3CCOCC3)c2)cc1C	x	-5%	x	8.2µM*	x	x
CNC(=O)/C(C#N)=C\c1ccc(CNS(=O)(=O)c2ccccc2)o1	0%	0%	0%	-6%	0%	6%
Nc1c(-c2ccccc2)c(CN2CCOCC2)nn1-c1ccccc1	0%	2%	2%	-2%	5%	3%
CCCNC(=O)c1noc2c1CCc1cc(OC)ccc1-2	4.3µM*	u	1.4µM*	u	11µM*	2µM*
N#Cc1nc(-c2cccc3ccccc23)oc1N1CCCCC1	u	16%	u	59%	8%	u
Oc1ccccc1-c1cc(-c2ccc3c(c2)OCCO3)n[nH]1	0.34µM*	0.37µM*	0.5µM*	u	3.2µM*	0.71µM*
CCn1c(COc2ccccc2)nc2ccccc21	u	21%	2%	u	3%	2%
SMILES	FLuc counter	ELG1 genotoxic	NPC1 promoter act	ELG1 DNA repair	SMN2 splice up	Rab9 prom act
Cc1ccc(-c2nnc(SCC(=O)Nc3ccc4c(c3)oc3ccccc34)n2C)c(Cl)c1	9.5µM*	0%	8%	18µM*	-83%	3%
Cc1ccnc(NC(=S)NC(=O)/C=C/c2ccco2)c1	7.6µM*	9.2µM*	u	u	u	u
CCc1nnc(NC(=O)CSc2nc(C)c3c(c2C#N)CCCC3)s1	8.5µM*	7%	u	u	x	u
COc1ccc(CNC(=O)/C=C/c2cc([N+](=O)[O-])ccc2OC(F)F)cc1OC	2%	-1%	-2%	21µM*	-14%	1%
Cc1ccnc(NC(=O)c2ccc(S(=O)(=O)N3CCCCCC3)cc2)c1	8.5µM*	11%	16%	u	x	27%
COc1ccccc1N1CCN(C(=O)CSc2ccccc2)CC1	u	u	28%	u	4%	u
COc1cccc(-c2nc3ccccc3s2)c1	0.85µM*	2.1µM*	13%	u	u	u
COc1cccc(Cn2c(CNC(=O)CCc3ccccc3)nc3cccnc32)c1	1%	x	x	x	x	x
COc1ccccc1CNc1ncccc1[N+](=O)[O-]	-7%	0%	0%	27%	x	-3%
O=C(Nc1ccccn1)c1ccc2c(c1)OCCO2	6.7µM*	8%	1.1µM*	u	2.5µM*	0.63µM*
C=CCc1c(C)nc2cc(-c3ccc(C)cc3)[nH]n2c1=O	3µM*	1.8µM*	1.6µM*	u	x	u
CCCCCCCCCCCCCCCC(=O)NC(C)C(=O)O (centres undefined)	x	x	x	x	-7%	x
COC(=O)CCS(=O)(=O)c1nc(-c2ccccc2)cc(C(F)(F)F)n1	1%	-22%	-16%	u	13µM*	-16%
Cc1cccc(CNc2nc(-c3cccnc3)nc3ccccc23)c1	x	x	x	x	-23%	x
N/C(=N\OC(=O)CCC1CCCC1)c1ccc(Cl)cc1	21µM*	u	13%	u	x	3%
Cc1nn2c(-c3ccccc3)ccnc2c1-c1ccccc1	5.4µM*	u	u	u	-21%	u
COc1ccc(N2CC(NC(=O)COc3ccccc3)CC2=O)cc1OC (centres undefined)	-1%	x	x	x	x	x
O=C(Nc1cnn(C23CC4CC(CC(C4)C2)C3)c1)c1cnn2cccnc12	2.1µM*	u	0.56µM*	u	x	0.45µM*
CC1CCN(S(=O)(=O)c2cc(C(=O)Nc3ccc(Br)cc3F)n(C)c2)CC1	-4%	x	x	x	x	x
O=S(=O)(Nc1cccc(-c2ccc(N3CCCCCC3)nn2)c1)c1ccccc1F	19µM*	u	16%	u	x	u
CS(=O)(=O)c1ccc2c(c1)sc1nc(=O)c(/C=C3/C=CC(=O)C(O)=C3)c(N)n12	4.8µM*	u	20%	u	x	1%
Nc1ncnc2c1ncn2[C@@H]1O[C@H](CO)[C@H](O)[C@H]1O	x	x	x	x	3%	x
